The results in this text go back to PubChem BioAssay (NCI).

This is part of a sample that, as a whole, favours compounds with a hit. Of some 83,000 tested, about 20% had one in any assay.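 Assay: single dose, 48 h. Readout: percent growth (0 = no net growth; negative = cell death). Active: <10.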 A number with no mark means an inactive call. Calls of active or inactive are those of the source.

Test systems include HCT-15 colon; HT29 colon; SNB-75 CNS; SNB-19 CNS; U251 CNS; PC-3 prostate; SK-MEL-5 melanoma; UACC-62 melanoma; LOX IMVI melanoma; SK-MEL-28 melanoma.
What all share (assay): NCI-60 one-dose screen, 48 h (100 = growth as untreated, 0 = no growth, -100 = all killed)
Holding throughout (details): 10 µM unless noted

With `Clc1ccc(Cl)c(N=Cc2ccc3c(c2)OCO3)c1`, the growth was 106% in the assay on HCT-15 colon; 110% with HT29 colon; 103% in the assay with SNB-75 CNS; 107% with SNB-19 CNS; 104% with U251 CNS; 107% in the assay with PC-3 prostate. Besides, the growth in the assay with SK-MEL-5 melanoma is 106%; with UACC-62 melanoma, 103%; with LOX IMVI melanoma, 95.2%; in the assay on SK-MEL-28 melanoma, 116%.
`O=C(Nc1ccc([N+](=O)[O-])cc1)c1cc2ccccc2cc1O`: the growth in the assay on HCT-15 colon was 0.0174% (active); in the assay with HT29 colon, 24.4%; with SNB-75 CNS, -6.38% (active); in the assay with SNB-19 CNS it was 23.7%; in the assay with U251 CNS, 2.66% (active); in the assay on PC-3 prostate, -11.2% (active). Moreover, the growth in the assay with SK-MEL-5 melanoma is -86.8% (active); in the assay with UACC-62 melanoma, -28.8% (active); in the assay with LOX IMVI melanoma, -1.01% (active); in the assay with SK-MEL-28 melanoma it was 7.4% (active).
Turning to `COc1cccc(C2C(C#N)=C(N)Oc3cc4c(cc32)OCO4)c1` (stereo not given), the growth in the assay on HCT-15 colon is 16.4%; in the assay with HT29 colon, 8.91% (active); in the assay on SNB-75 CNS it was 8.73% (active); in the assay on SNB-19 CNS it was 39.2%; in the assay with U251 CNS it was 23.4%; in the assay with PC-3 prostate, 27.4%. For the same compound, the growth in the assay with SK-MEL-5 melanoma is 4.73% (active); with UACC-62 melanoma, 33.6%; with LOX IMVI melanoma, 23.1%; in the assay on SK-MEL-28 melanoma it was 43%.
Turning to `Cc1cc(O)ccc1Sc1ccccc1[N+](=O)[O-]`, the growth was 92.7% in the assay on HCT-15 colon; 94.3% in the assay on HT29 colon; 94.8% in the assay on SNB-75 CNS; 91.6% in the assay with SNB-19 CNS; 94.2% in the assay with U251 CNS; 82.3% in the assay with PC-3 prostate. The growth was 91.1% in the assay on SK-MEL-5 melanoma, 76% with UACC-62 melanoma, 84.1% in the assay with LOX IMVI melanoma and 101% in the assay with SK-MEL-28 melanoma.
Regarding `N=C(N)c1ccc(-c2ccc(-c3ccco3)o2)cc1F`, the growth was -40.6% (active) with HCT-15 colon; -2.59% (active) with HT29 colon; 41.4% with SNB-75 CNS; 67.2% in the assay on SNB-19 CNS; -16.8% (active) with U251 CNS; 24.5% in the assay on PC-3 prostate. Besides, the growth in the assay with SK-MEL-5 melanoma is -93.6% (active); with UACC-62 melanoma, -68.6% (active); in the assay on LOX IMVI melanoma, -9.26% (active); in the assay on SK-MEL-28 melanoma, -46.8% (active).
Consider `COc1ccc([C@H]2c3[nH]c4ccccc4c3C[C@H]3C(=O)N(CCCCCCC(=O)NO)CC(=O)N23)cc1`, for which the growth in the assay on HCT-15 colon is 81%; in the assay with HT29 colon, 35%; with SNB-75 CNS it was -0.662% (active); in the assay with SNB-19 CNS it was 48.5%; in the assay with U251 CNS, 30.4%; in the assay on PC-3 prostate, 11.9%. Besides, the growth in the assay on SK-MEL-5 melanoma was 12.4%; in the assay on UACC-62 melanoma, 9.81% (active); with LOX IMVI melanoma it was 13.1%; with SK-MEL-28 melanoma, 4.8% (active).
On to `O=C(N/N=C/c1ccc([N+](=O)[O-])o1)c1ccc(O)cc1`, for which the growth was 42.9% with HCT-15 colon; 17.1% with HT29 colon; 84.7% in the assay with SNB-75 CNS; 54% with SNB-19 CNS; 34% in the assay with U251 CNS; 87.4% with PC-3 prostate. For the same compound, the growth in the assay with SK-MEL-5 melanoma was 2.57% (active); with UACC-62 melanoma, 47.5%; with LOX IMVI melanoma, 12.9%; in the assay on SK-MEL-28 melanoma it was 77.7%.
`CCCCOc1nc2ccccc2cc1/C=C/c1cc(/C=C/c2cc3ccccc3nc2OCCCC)n(-c2ccccc2)n1`: the growth in the assay on HCT-15 colon is 116%; in the assay with HT29 colon, 93.5%; in the assay with SNB-75 CNS, 82.5%; with SNB-19 CNS, 97.3%; with U251 CNS, 99%; in the assay with PC-3 prostate, 93.1%. The growth is 101% with SK-MEL-5 melanoma, 81.3% with UACC-62 melanoma, 95.9% in the assay on LOX IMVI melanoma and 114% in the assay on SK-MEL-28 melanoma.
Regarding `CCOC(=O)c1cnc(SCC)nc1SC#N`, the growth was 63.3% with HCT-15 colon; 81.5% in the assay with HT29 colon; 93.1% in the assay on SNB-75 CNS; 110% in the assay on SNB-19 CNS; 89.2% in the assay on U251 CNS; 91.7% with PC-3 prostate. Also, the growth was 126% with SK-MEL-5 melanoma, 94.3% in the assay with UACC-62 melanoma, 83% in the assay with LOX IMVI melanoma and 108% in the assay on SK-MEL-28 melanoma.
With `O=C(C(=O)N1CCCC1)c1cn(CCCn2cc(C(=O)C(=O)N3CCCC3)c3cc(Br)ccc32)c2ccc(Br)cc12`, the growth in the assay with HCT-15 colon is 84.6%; in the assay with HT29 colon it was 79.3%; in the assay with SNB-75 CNS it was 46.3%; in the assay on SNB-19 CNS, 85.5%; in the assay with U251 CNS, 36.6%; in the assay on PC-3 prostate, 66.5%. For the same compound, the growth in the assay on SK-MEL-5 melanoma is 90.8%; in the assay with UACC-62 melanoma, 85.1%; in the assay with LOX IMVI melanoma, 57.9%; in the assay with SK-MEL-28 melanoma, 79.8%.
As to `COc1cc(C2CC(c3ccc(C)cc3)=NN2C=O)ccc1Oc1ccnc2cc(Cl)ccc12` (stereo not given), the growth was 97.4% in the assay on HCT-15 colon; 92.3% with HT29 colon; -36.1% (active) with SNB-75 CNS; 29.5% with SNB-19 CNS; 7.3% (active) in the assay with U251 CNS; 85.3% in the assay on PC-3 prostate. Moreover, the growth was 97.1% with SK-MEL-5 melanoma, 55.8% in the assay on UACC-62 melanoma, 76% in the assay on LOX IMVI melanoma and 101% in the assay with SK-MEL-28 melanoma.
As to `Cc1ccncc1NC=O`, the growth is 104% with HCT-15 colon; 111% in the assay with HT29 colon; 103% in the assay on SNB-75 CNS; 102% with SNB-19 CNS; 101% with U251 CNS; 99% in the assay on PC-3 prostate. Besides, the growth in the assay with SK-MEL-5 melanoma is 101%; in the assay on UACC-62 melanoma, 101%; with LOX IMVI melanoma it was 104%; in the assay with SK-MEL-28 melanoma it was 112%.
`COc1ccc(/C(C)=N/NC(=O)c2ccc(S(C)(=O)=O)cc2)cc1OC`: the growth was 97.9% in the assay with HCT-15 colon; 117% in the assay with HT29 colon; 85.9% with SNB-75 CNS; 105% with SNB-19 CNS; 104% in the assay on U251 CNS; 99.3% in the assay with PC-3 prostate. For the same compound, the growth was 106% in the assay with SK-MEL-5 melanoma, 102% in the assay with UACC-62 melanoma, 106% in the assay with LOX IMVI melanoma and 105% in the assay on SK-MEL-28 melanoma.
